Six compounds from PubChem BioAssay (NCI) can be followed below.

Assay [1] can be described thus: NCI Yeast Anticancer Drug Screen. Data for the rad50 strain (AID 155).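 Further: 0% = growth of vehicle-only cultures of the same strain.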 Particulars: S. cerevisiae rad50 strain growth inhibition, hits give high values. The essentials:
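Growth of the mutant yeast was measured after compound exposure and referenced to vehicle-treated cultures.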

Assay [2] in a line: NCI Yeast Anticancer Drug Screen. Data for the mec2-1 strain (AID 157). Particulars: S. cerevisiae mec2-1 strain, hits give high values. The essentials:
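Test agents were screened against the mec2-1 yeast strain, with defined DNA repair or cell cycle alteration. Growth was scored as inhibition against vehicle-only controls.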

A short description of assay [3]: NCI Yeast Anticancer Drug Screen. Data for the sgs1 mgt1 strain (AID 161).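 Further: 0% = growth of cultures given vehicle only.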 As to conditions: S. cerevisiae sgs1 mgt1 strain, hits give high values. The essentials: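 Mutant yeast exposed to compound; growth scored against vehicle-only wells.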
Assay [4] is described as follows: NCI Yeast Anticancer Drug Screen. Data for the cln2 rad14 strain (AID 165).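 Further: 0% = growth equal to vehicle treated cultures.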 As to conditions: S. cerevisiae cln2 rad14 strain, hits give high values. In a few lines: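 Growth of compound-exposed yeast (cln2 rad14 genotype) measured and expressed as inhibition relative to vehicle.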
Assay [5] can be described thus: NCI Yeast Anticancer Drug Screen. Data for the bub3 strain (AID 167). Particulars: S. cerevisiae bub3 mutant strain, hits give high values. The essentials: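 Whole-cell yeast assay. The mutant strain was incubated with compounds, and growth inhibition was determined by comparison with vehicle-treated cells.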
A short description of assay [6]: NCI Yeast Anticancer Drug Screen. Data for the mlh1 rad18 strain (AID 175). As to conditions: S. cerevisiae mlh1 rad18 strain growth inhibition, hits give high values. The essentials:
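In this whole-cell yeast screen, a strain with altered DNA damage repair is challenged with compound, and its growth is measured against matched vehicle-treated controls.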

Where [7] appears, read: at 5.0 µM (retest, dose inferred, filed as 0.5).
The mark [8] stands for this setting: at 50.0 µM (retest, dose inferred, filed as 5.0).

Compounds without any hit were thinned out: in the full panel of roughly 79,000, 15% have a hit. Values without a mark were called inactive. Calls of active or inactive are those of the source. No stated cut-off is given here; in the data, active means growth inhibition above about 70%; inactive means the rest.

As for `S=c1[nH]c(-c2ccccc2)cs1`, the growth inhibition was -2% in assay [1] (setting [7]); 77% (active) in assay [1] (setting [8]); 79.5% (active) in assay [1] (at 50.0 µM); 0% in assay [2] (setting [7]); 71% (active) in assay [2] (setting [8]); 85.1% (active) in assay [2] (at 50.0 µM). The growth inhibition in assay [3] (setting [7]) is 0%; in assay [3] (setting [8]), 83% (active); in assay [3] (at 50.0 µM), 92% (active); in assay [4] (setting [7]), -15%; in assay [4] (setting [8]), 73% (active); in assay [4] (at 50.0 µM), 80.2% (active). Moreover, the growth inhibition in assay [5] (setting [7]) was -24%; in assay [5] (setting [8]) it was 89% (active); in assay [5] (at 50.0 µM), 74% (active); in assay [6] (setting [7]), 1%; in assay [6] (setting [8]), 89% (active); in assay [6] (at 50.0 µM), 89.5% (active).
For the compound `CN(C)c1ccc(/C=C/c2nc3ccccc3s2)cc1`, the growth inhibition in assay [1] (setting [7]) was 8%; in assay [1] (setting [8]), 79% (active); in assay [1] (at 50.0 µM), 3.1%; in assay [2] (setting [7]), 14%; in assay [2] (setting [8]), 60%; in assay [2] (at 50.0 µM), 23.6%. The growth inhibition in assay [3] (setting [7]) is -3%; in assay [3] (setting [8]), 91% (active); in assay [3] (at 50.0 µM) it was 4.3%; in assay [4] (setting [7]), -3%; in assay [4] (setting [8]) it was 14%; in assay [4] (at 50.0 µM), 36.4%. The growth inhibition in assay [5] (setting [7]) is -3%; in assay [5] (setting [8]) it was 1%; in assay [5] (at 50.0 µM), -2.45%; in assay [6] (setting [7]), 30%; in assay [6] (setting [8]), 91% (active); in assay [6] (at 50.0 µM), 83.3% (active).
As for `CC(=O)Nc1cccc(C(=O)O)c1`, the growth inhibition in assay [1] (setting [7]) was 6%; in assay [1] (setting [8]), -2%; in assay [1] (at 50.0 µM), 1.3%; in assay [2] (setting [7]) it was -1%; in assay [2] (setting [8]), -4%; in assay [2] (at 50.0 µM) it was 0%. Also, the growth inhibition in assay [3] (setting [7]) was -5%; in assay [3] (setting [8]), 1%; in assay [3] (at 50.0 µM) it was 5.75%; in assay [4] (setting [7]), 4%; in assay [4] (setting [8]) it was -1%; in assay [4] (at 50.0 µM), 39.9%. The growth inhibition was 4% in assay [5] (setting [7]); 7% in assay [5] (setting [8]); 8.6% in assay [5] (at 50.0 µM); 1% in assay [6] (setting [7]); -3% in assay [6] (setting [8]); -16.6% in assay [6] (at 50.0 µM).
On to `COc1ccc(/C=C/c2cc(OC)c(OC)c(OC)c2)cc1O[Si](C)(C)C(C)(C)C`, for which the growth inhibition in assay [1] (setting [7]) was 1%; in assay [1] (setting [8]), -9%; in assay [1] (at 50.0 µM) it was -2.65%; in assay [2] (setting [7]), 0%; in assay [2] (setting [8]) it was -3%; in assay [2] (at 50.0 µM) it was -1.75%. For the same compound, the growth inhibition in assay [3] (setting [7]) was -1%; in assay [3] (setting [8]), -5%; in assay [3] (at 50.0 µM) it was 13.6%; in assay [4] (setting [7]), 1%; in assay [4] (setting [8]), -4%; in assay [4] (at 50.0 µM) it was 53.2%. Also, the growth inhibition is -1% in assay [5] (setting [7]); -7% in assay [5] (setting [8]); -37.5% in assay [5] (at 50.0 µM); 1% in assay [6] (setting [7]); -6% in assay [6] (setting [8]); -4.45% in assay [6] (at 50.0 µM).
`CN(C)CC/C(=N\Nc1ccc([N+](=O)[O-])cc1)c1ccccc1`: the growth inhibition was 12% in assay [1] (setting [7]); 65% in assay [1] (setting [8]); 99.5% (active) in assay [1] (at 50.0 µM); 8% in assay [2] (setting [7]); 86% (active) in assay [2] (setting [8]); 84.4% (active) in assay [2] (at 50.0 µM). Further, the growth inhibition in assay [3] (setting [7]) was 29%; in assay [3] (setting [8]) it was 96% (active); in assay [3] (at 50.0 µM) it was 99.2% (active); in assay [4] (setting [7]) it was 1%; in assay [4] (setting [8]) it was 62%; in assay [4] (at 50.0 µM), 98.8% (active). The growth inhibition is 8% in assay [5] (setting [7]); 98% (active) in assay [5] (setting [8]); 99.7% (active) in assay [5] (at 50.0 µM); 19% in assay [6] (setting [7]); 97% (active) in assay [6] (setting [8]); 98.5% (active) in assay [6] (at 50.0 µM).
Consider `Cc1ccc(NC(=O)Cc2nc3ccccc3s2)c(C)c1`, for which the growth inhibition in assay [1] (setting [7]) was 7%; in assay [1] (setting [8]) it was 99% (active); in assay [1] (at 50.0 µM), 98.7% (active); in assay [2] (setting [7]) it was 9%; in assay [2] (setting [8]), 98% (active); in assay [2] (at 50.0 µM), 99.3% (active). For the same compound, the growth inhibition in assay [3] (setting [7]) is 20%; in assay [3] (setting [8]), 99% (active); in assay [3] (at 50.0 µM) it was 99.5% (active); in assay [4] (setting [7]) it was 6%; in assay [4] (setting [8]), 91% (active); in assay [4] (at 50.0 µM), 95.7% (active). The growth inhibition in assay [5] (setting [7]) was 29%; in assay [5] (setting [8]), 99% (active); in assay [5] (at 50.0 µM), 99% (active); in assay [6] (setting [7]), 14%; in assay [6] (setting [8]), 99% (active); in assay [6] (at 50.0 µM), 99% (active).
